Data from PubChem BioAssay AID434959 (Broad Institute, 2010).
Hit rate of the full screen: of about 30,000 compounds, about 110 (0.37%) were called active.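 How the source made its calls: active means delta delta Cp rounded down to an integer at or above 3, about 3 SD of DMSO wells; inactive means the rest.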 The list comes from a sample in which actives are over-represented; it also holds similar structures and randomly drawn compounds.

Test: inhibitors of YB-1 gene expression, primary screen, cell-based, fluorescence (AID 434959);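 further: higher means less YB-1 transcript or more CDIP transcript relative to DMSO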
Details: U2OS, qRT-PCR YB-1 vs CDIP delta delta Cp, 16 h; hits give high values; zero = DMSO, each unit about twofold
For Cc1ccc(S(=O)(=O)Nc2ccc3c(c2)C(=O)N([C@H](C)CO)C[C@H](C)[C@H](CN(C)S(=O)(=O)c2ccc(F)cc2)O3)cc1, the delta Cp (YB-1 minus CDIP) was 0.151 (inactive).
In the case of C[C@@H]1CN([C@@H](C)CO)C(=O)c2cc(N(C)C)ccc2O[C@H]1CN(C)Cc1ccc(C(F)(F)F)cc1, the delta Cp (YB-1 minus CDIP) is reported as -0.101 (inactive).
In the case of C[C@@H]1CN([C@@H](C)CO)C(=O)c2cccc(NC(=O)CCCCCC(=O)Nc3ccccc3N)c2O[C@@H]1CN(C)CC1CCCCC1, the delta Cp (YB-1 minus CDIP) is reported as -0.278 (inactive).
For C[C@@H]1CN([C@@H](C)CO)C(=O)CCCn2cc(nn2)CO[C@H]1CN(C)Cc1cccc2c1OCCCO2, the delta Cp (YB-1 minus CDIP) was -0.151 (inactive).
With C[C@@H]1CN([C@H](C)CO)C(=O)c2cccc(NS(=O)(=O)c3ccc(F)cc3)c2O[C@@H]1CN(C)C(=O)Nc1ccc(C(F)(F)F)cc1 the delta Cp (YB-1 minus CDIP) was -0.00681 (inactive).
With C[C@H]1CN([C@@H](C)CO)C(=O)CCCn2cc(nn2)CO[C@H]1CN(C)S(=O)(=O)c1ccc2ccccc2c1 the delta Cp (YB-1 minus CDIP) was 0.00166 (inactive).
For CC(C)NC(=O)N(C)C[C@H]1Oc2ccc(NC(=O)CCCCCC(=O)Nc3ccccc3N)cc2CC(=O)N([C@@H](C)CO)C[C@H]1C, the delta Cp (YB-1 minus CDIP) was 0.0201 (inactive).
With COc1cc(CCC(=O)O)oc(=O)c1 the delta Cp (YB-1 minus CDIP) was 0.941 (inactive).
With C[C@@H]1CN([C@@H](C)CO)C(=O)CCCn2nncc2CO[C@@H]1CN(C)Cc1ccccc1 the delta Cp (YB-1 minus CDIP) was 0.131 (inactive).
For NC(=S)c1cnn2c(C(F)(F)F)cc(C(F)(F)F)nc12, the delta Cp (YB-1 minus CDIP) was 9.53 (active).
In the case of [N-]=[N+]=Nc1ccccc1C[C@@]1(C(=O)NCc2ccccc2)N=C(c2ccc(OCCCO)cc2)O[C@@H]1c1ccccc1, the delta Cp (YB-1 minus CDIP) is reported as -0.629 (inactive).
With Cc1noc(C)c1NC(=O)N(C)C[C@H]1Oc2c(NS(=O)(=O)c3cccs3)cccc2C(=O)N([C@@H](C)CO)C[C@@H]1C the delta Cp (YB-1 minus CDIP) was -0.0216 (inactive).
With C[C@@H]1CN([C@H](C)CO)C(=O)c2cccc(NC(=O)CCCCCC(=O)Nc3ccccc3N)c2O[C@@H]1CN(C)C(=O)Nc1ccccc1 the delta Cp (YB-1 minus CDIP) was 0.438 (inactive).
With Cc1ccoc1CC[N+](C)(C)C the delta Cp (YB-1 minus CDIP) was -0.0929 (inactive).
In the case of C[C@@H]1CN([C@H](C)CO)C(=O)CCCn2nncc2CO[C@@H]1CN(C)C(=O)OCc1ccccc1, the delta Cp (YB-1 minus CDIP) is reported as 0.0587 (inactive).
For CN1C(=O)C(Cc2ccccc2)(Cc2ccccc2)c2ccccc21, the delta Cp (YB-1 minus CDIP) was -0.307 (inactive).
For C[C@H](CO)N1C[C@H](C)[C@H](CN(C)C(=O)Nc2ccccc2)Oc2ccc(NC(=O)CCN3CCOCC3)cc2CC1=O, the delta Cp (YB-1 minus CDIP) was -0.228 (inactive).
For C[C@@H]1CN([C@H](C)CO)C(=O)c2cc(NC(=O)Cc3ccccc3)ccc2O[C@@H]1CN(C)CC1CCCCC1, the delta Cp (YB-1 minus CDIP) was -0.0442 (inactive).
For COC(=O)C1=C(N)Oc2cc(C)oc(=O)c2C1c1cccnc1 (configuration not stated), the delta Cp (YB-1 minus CDIP) was -0.311 (inactive).
In the case of C[C@@H]1CN([C@@H](C)CO)C(=O)c2cccc(NC(=O)Nc3ccc4c(c3)OCO4)c2O[C@H]1CN(C)C(=O)Nc1cccc2ccccc12, the delta Cp (YB-1 minus CDIP) is reported as 0.0736 (inactive).
In the case of Cc1onc(-c2c(Cl)cccc2Cl)c1C(=O)N=S(C)(C)=O, the delta Cp (YB-1 minus CDIP) is reported as -0.447 (inactive).
For COc1ccc(C#Cc2ccc3c(c2)[C@]2(C(=O)N3)[C@H](c3ccccc3OCCO)N3[C@H](c4ccccc4)[C@H](c4ccccc4)OC(=O)[C@H]3[C@@H]2C(=O)N2CCCCCCC2)cc1, the delta Cp (YB-1 minus CDIP) was 0.00142 (inactive).
With COc1ccc(CN(C)C[C@@H]2Oc3c(NC(=O)C4CC4)cccc3C(=O)N([C@@H](C)CO)C[C@H]2C)cc1 the delta Cp (YB-1 minus CDIP) was -0.213 (inactive).
In the case of COc1ccc(-c2cnc3c(c2)C(=O)N([C@H](C)CO)C[C@H](C)[C@H](CN(C)S(=O)(=O)c2ccccc2)O3)cc1, the delta Cp (YB-1 minus CDIP) is reported as 0.828 (inactive).
In the case of C[C@H]1CN([C@@H](C)CO)C(=O)c2cc(NS(=O)(=O)c3cccs3)ccc2O[C@@H]1CN(C)C(=O)Nc1cccc2ccccc12, the delta Cp (YB-1 minus CDIP) is reported as -0.308 (inactive).
For C[C@H](CO)N1C[C@H](C)[C@H](CN(C)C(=O)NC2CCCCC2)Oc2c(NC(=O)c3nc4ccccc4s3)cccc2C1=O, the delta Cp (YB-1 minus CDIP) was 0.116 (inactive).
With C[C@@H]1CN([C@@H](C)CO)C(=O)Cc2cc(NC(=O)Cc3ccccc3)ccc2O[C@@H]1CN(C)Cc1ccc(Oc2ccccc2)cc1 the delta Cp (YB-1 minus CDIP) was -0.162 (inactive).
With C[C@@H]1CN([C@@H](C)CO)C(=O)CCCn2cc(nn2)CO[C@@H]1CN(C)C(=O)C1CCCCC1 the delta Cp (YB-1 minus CDIP) was -0.464 (inactive).
In the case of O=C(CCCCC(=O)N/N=C/c1ccc(C(F)(F)F)cc1)NO, the delta Cp (YB-1 minus CDIP) is reported as 0.349 (inactive).
For O=C(N/N=C/c1cc(F)ccc1O)c1ccccc1O, the delta Cp (YB-1 minus CDIP) was 0.293 (inactive).
For CCOC(=O)c1cnn2c(C(F)(F)F)cc(C)nc12, the delta Cp (YB-1 minus CDIP) was -0.121 (inactive).
For O=C(N/N=C/c1ccc(Oc2ccccc2)cc1)c1ccccn1, the delta Cp (YB-1 minus CDIP) was -0.417 (inactive).
With C/C=C(/C)C(=O)O[C@H]1CC(C)(C)C[C@H]2C3=CCC4[C@@]5(C)CC[C@H](O[C@@H]6O[C@H](C(=O)O)[C@@H](O[C@@H]7O[C@H](CO)[C@H](O)[C@H](O)[C@H]7O[C@@H]7O[C@H](CO)[C@@H](O)[C@H](O)[C@H]7O)[C@H](O)[C@H]6O[C@@H]6O[C@@H](C)[C@H](O)[C@@H](O)[C@H]6O)C(C)(C)C5CC[C@@]4(C)[C@]3(C)[C@@H](OC(C)=O)[C@@H](O)[C@@]12COC(C)=O (some centres not stated) the delta Cp (YB-1 minus CDIP) was -0.219 (inactive).
In the case of C[C@@H]1CN([C@@H](C)CO)C(=O)Cc2cc(NC(=O)Nc3cccc4ccccc34)ccc2O[C@@H]1CN(C)CC1CCCCC1, the delta Cp (YB-1 minus CDIP) is reported as 0.088 (inactive).
In the case of C[C@@H]1CN([C@H](C)CO)C(=O)Cc2cc(NC(=O)Cn3cnnn3)ccc2O[C@@H]1CN(C)S(=O)(=O)c1ccc(F)cc1, the delta Cp (YB-1 minus CDIP) is reported as 0.145 (inactive).
With O=C1O[C@@H](c2ccccc2)[C@@H](c2ccccc2)N2[C@@H](c3ccccc3OCCO)[C@]3(C(=O)Nc4ccc(C#CC5(O)CCCCCC5)cc43)[C@@H](C(=O)N3CCN(c4ncccn4)CC3)[C@H]12 the delta Cp (YB-1 minus CDIP) was -0.244 (inactive).
With O=C(CCCCCCC(=O)Nc1ccccc1O)N/N=C/c1ccc(C(F)(F)F)cc1 the delta Cp (YB-1 minus CDIP) was -0.34 (inactive).
With O=C(O)CCCCCCC(=O)NN=C1CCCCCC1 the delta Cp (YB-1 minus CDIP) was -0.0992 (inactive).
With COc1ccc(NC(=O)N(C)C[C@@H]2Oc3c(NC(=O)c4ccc(-c5nccs5)cc4)cccc3C(=O)N([C@H](C)CO)C[C@@H]2C)cc1 the delta Cp (YB-1 minus CDIP) was -0.282 (inactive).
With O=C(O)CCCCCC(=O)N/N=C/c1ccco1 the delta Cp (YB-1 minus CDIP) was 0.15 (inactive).
With COc1ccc(OC)c(CCCc2cc(OC)ccc2OC)c1 the delta Cp (YB-1 minus CDIP) was 10.3 (active).
With COc1ccc(S(=O)(=O)N(C)C[C@H]2Oc3c(NC(=O)NC4CCCCC4)cccc3C(=O)N([C@@H](C)CO)C[C@@H]2C)cc1 the delta Cp (YB-1 minus CDIP) was -0.0504 (inactive).
For NCCCC[C@@H]1NC(=O)[C@@H]2C[C@H](C(=O)NCc3ccc(F)cc3)[C@H](c3ccc(O)cc3)N2C1=O, the delta Cp (YB-1 minus CDIP) was 0.142 (inactive).
With CCCN(C)C[C@@H]1OCCCC[C@@H](C)Oc2ccc(NC(=O)CCCN(C)C)cc2C(=O)N([C@H](C)CO)C[C@@H]1C the delta Cp (YB-1 minus CDIP) was -0.0474 (inactive).
With C[C@@H]1CN([C@@H](C)CO)C(=O)Cc2cc(NC(=O)C3CC3)ccc2O[C@@H]1CN(C)S(C)(=O)=O the delta Cp (YB-1 minus CDIP) was 0.012 (inactive).
For C[C@]12C=CC(=O)C=C1CC[C@@H]1[C@@H]2C(=O)C[C@@]2(C)[C@H]1CC[C@]2(O)C(=O)CO, the delta Cp (YB-1 minus CDIP) was 1.09 (inactive).
For Cc1ccc(S(=O)(=O)N(C)C[C@H]2Oc3c(NC(=O)c4ccc(-c5nccs5)cc4)cccc3C(=O)N([C@H](C)CO)C[C@H]2C)cc1, the delta Cp (YB-1 minus CDIP) was -0.182 (inactive).
With Cc1ccc(S(=O)(=O)N(C)C[C@@H]2OCCCC[C@@H](C)Oc3ccc(NS(=O)(=O)c4ccccc4)cc3C(=O)N([C@H](C)CO)C[C@@H]2C)cc1 the delta Cp (YB-1 minus CDIP) was -0.0955 (inactive).
In the case of C[C@H]1CN([C@@H](C)CO)C(=O)c2cccc(NC(=O)Nc3ccc(F)cc3)c2O[C@@H]1CN(C)C(=O)Nc1ccc2c(c1)OCO2, the delta Cp (YB-1 minus CDIP) is reported as 1.42 (inactive).
For C[C@H]1CN([C@@H](C)CO)C(=O)Cc2cc(NC(=O)Cc3ccccc3)ccc2O[C@H]1CN(C)S(=O)(=O)c1ccc(Cl)cc1, the delta Cp (YB-1 minus CDIP) was -0.43 (inactive).
With Cc1ccc(S(=O)(=O)Nc2ccc3c(c2)C(=O)N([C@@H](C)CO)C[C@@H](C)[C@H](CN(C)CC2CC2)O3)cc1 the delta Cp (YB-1 minus CDIP) was -0.0524 (inactive).
In the case of C[C@H]1CN([C@@H](C)CO)C(=O)c2cc(NC(=O)CCC(F)(F)F)ccc2O[C@H]1CN(C)Cc1ccc(C(=O)O)cc1, the delta Cp (YB-1 minus CDIP) is reported as -0.0494 (inactive).
For COc1ccc(NC(=O)Nc2cccc3c2O[C@H](CN(C)Cc2ccncc2)[C@@H](C)CN([C@@H](C)CO)C3=O)cc1, the delta Cp (YB-1 minus CDIP) was -0.239 (inactive).
In the case of C[C@H]1CN([C@@H](C)CO)C(=O)c2cccc(NC(=O)c3cnccn3)c2O[C@H]1CN(C)S(=O)(=O)c1cn(C)cn1, the delta Cp (YB-1 minus CDIP) is reported as -0.0985 (inactive).
In the case of C[C@H](CO)N1C[C@H](C)[C@H](CN(C)S(C)(=O)=O)Oc2ncc(C#CCN(C)C)cc2C1=O, the delta Cp (YB-1 minus CDIP) is reported as 0.217 (inactive).
For CC(C)(C)C(=O)CSc1nc2ccccc2c(=O)n1CC1CC1, the delta Cp (YB-1 minus CDIP) was -0.316 (inactive).
With Oc1ccc2c(c1)OCC1c3cc4c(cc3OC21)OCO4 (configuration not stated) the delta Cp (YB-1 minus CDIP) was 0.271 (inactive).
